The subject of this assay is VDR:RXRa (NR concentration 270 nM, RXRa partner concentration 90 nM). Put plainly: PBM binding z-score (relative to random genomic background probes); higher = stronger binding; sequences stand for … in GC…GCGATTGACAGCGTAGAATGAAGG
Here is the method: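 Protein-binding microarray (Agilent 4x180K custom design, double-stranded 60-nt probes: 5' GC cap, 34-nt variable region, 24-nt constant primer region; full probe sequence given). Purified or IVT nuclear receptor:RXRα heterodimers (3:1 NR:RXRα, mostly 270:90 nM) or homodimers were incubated for 1 h in PBS with 2% milk and no ligand, then detected with Alexa488 antibodies. Fluorescence from o1-orientation probes (~5 replicates averaged) was converted to z-scores against 500 random hg19 background probes. Variable regions are seed direct-repeat (DR0–DR5) sites, all their single-nucleotide variants and half-site ablations.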
In the case of GATACAGGGTCAGCTAGAGGCCAGTGTATGGAAA, the PBM binding z-score is 3.43.

As for ATCGAGAGGTCGAGGTGAGTATAGAGAAAGGGAA, the PBM binding z-score amounted to 2.41.

With GCTATTAGTTGAAAGGGCAATCGAATGATTCTCG, the PBM binding z-score came out at 0.219.

ACTCGGAAGACAAAGGTCAGAGCTACGCCAGTGA yielded a PBM binding z-score of 2.63.

For the sequence ACTAGCAGGCCAAGGGTCACTTAAGATTAGTCCG, the PBM binding z-score is 2.88.

Regarding CCAGACAGGTAAAAGGTAACTCAGTCTGGTACGC, the PBM binding z-score was 0.318.

Take CCGACTGGGGCAGAACGGTTACCATACCATCCGG: the PBM binding z-score is -0.643.

For AGTCGAAGTTCAGGACGAGGTAACGTAAAGCACG, the PBM binding z-score was 1.15.

CGTCCAAGGTCAATGCTAGGTCGGTGAAAGCATT: the PBM binding z-score came to 4.11.

Sequence TCTTGGAGGACACGAAGGTCAGAGCTTTCCAGAG showed a PBM binding z-score of 2.35.

In turn, CCAGACAGGTGAGAAGGTAACTGAGCCTCGATTA yielded a PBM binding z-score of -0.0476.

Take TCTATTAGTTGACTAGGGCAACCGAAACAGCGGA: the PBM binding z-score worked out at 0.704.

Consider GCGAATGGGGCAAAGCAGGTTACCATAAGGTTGG, for which the PBM binding z-score came out at 0.361.

In turn, CAAACTAGGTCTAGGTCAAAGTCGGTTTGTGCCA yielded a PBM binding z-score of 1.84.

In the case of GCGACTGGGGCATCAGCAGGTTAGCATAACTTAA, the PBM binding z-score was -0.526.

On to CCTACTGGGCCACCAGGTCATTGATATCAACGTT, for which the PBM binding z-score was found to be 1.97.

TCATACAGGTAAAAGGTGAAAGTCGGTGTGGTAA: the PBM binding z-score was found to be 1.64.

In turn, ATCGAAAGGTCGAAGTTGAGTATACCCACCCGAA came in with a PBM binding z-score of 3.08.

Sequence GCTCGGAGGACAAGGTCAGAGATTTGTCCGTAGA returned a PBM binding z-score of 1.22.

In the case of GCATATAGGTAATATAAGGTGAAAGTCCGATTGT, the PBM binding z-score was determined as 0.397.

Take ATTGAAAGGTCGACGAGGTGAGTATACACCGTTT: the PBM binding z-score turned out to be 5.31.

With CCTTACGGGGCACTGACAGGTTATAGCATTTGGA, the PBM binding z-score is -0.341.

Sequence TATAGTTGGTCAAAGGTCACACACTCGAAATGCG came in with a PBM binding z-score of 5.53.

For the sequence TCTAGCAGGCCACAGGGTCACTCAAGAGGTACGG, the PBM binding z-score came to 2.93.

CGAACTAGGTCAAGGTCAGTGAATCTCCGCACGC showed a PBM binding z-score of 3.19.

For TCATATAGGTGAATGCTAGGTGAAAGTCCGATCT, the PBM binding z-score amounted to 0.699.

Turning to ATATGTAGGTTATCGGGTCATTAAGTTTGCGCAT, the PBM binding z-score was 6.04.

With TAGCCTAGGTCATGGGCCAGTATCCCACGCGAAC, the PBM binding z-score turned out to be 1.76.

For the sequence TCATATAGGTAAAAGGTGAAATTCGGTGTGGTAA, the PBM binding z-score is 1.58.

In turn, TCTGCTAGGTCAGTAGGTCAGCTAACGAGCTGCC had a PBM binding z-score of 0.994.

For ATACCAAGGTGATCTTGAGGTCGTTGATACTAAC, the PBM binding z-score stood at 3.57.

As for TCTTGTAGATCAAGCAGGTTAAGATAGCCTGAGT, the PBM binding z-score was 0.573.

Sequence TTACCAAGGTGAGCTCAGGTCGTTGATCCAACTC had a PBM binding z-score of 1.81.

As to TCATATAGGTAATGCAGGTGAAAGTCGGCATCTA, the PBM binding z-score was 0.862.

In turn, TCTTCTAGATCAATAGAGGTTAAGAAAGTGCGCT registered a PBM binding z-score of 1.94.

In turn, CGTCCAAGGTCCGCAGGTCAGTGAAAGCGACGTG had a PBM binding z-score of -0.111.

For the sequence TCATATAGGTACATGCTAGGTGAAAGTCCGATCT, the PBM binding z-score worked out at 0.884.

Take ATATGTAGGTTAAGGGTCACTCAGGTTGGTTCGC: the PBM binding z-score amounted to 5.43.

CAAACTAGGTCAGGAAAGGTCAAAGTCGAATGAC displayed a PBM binding z-score of 6.31.

Regarding GGAACGACGGCAAGTTGATAGCAGAGTTTGATGG, the PBM binding z-score was -0.532.

(Values after the supplement of paper PMC6555819.)
